PubChem BioAssay AID1671190 (National Center for Advancing Translational Sciences (NCATS), 2021)
The whole screen tested about 580,000 compounds, of which about 6,100 (1.1%) were called active. Not shown: some 15% with an inconclusive outcome. Calls follow the shape of the dose curve; as a rule, active = well fitted inhibition curve with a large enough effect; inconclusive = small, poorly fitted or top-dose-only effect, or another doubt; inactive = no such curve, though single readings can be large or run the other way. What follows is part of a selection rich in actives, with near analogues and random picks from the rest. A call without a number means that no potency is given here.

Target: Polyunsaturated fatty acid lipoxygenase ALOX12 (Homo sapiens) (UniProt P18054)
Sequence (P18054 whole entry, looked up): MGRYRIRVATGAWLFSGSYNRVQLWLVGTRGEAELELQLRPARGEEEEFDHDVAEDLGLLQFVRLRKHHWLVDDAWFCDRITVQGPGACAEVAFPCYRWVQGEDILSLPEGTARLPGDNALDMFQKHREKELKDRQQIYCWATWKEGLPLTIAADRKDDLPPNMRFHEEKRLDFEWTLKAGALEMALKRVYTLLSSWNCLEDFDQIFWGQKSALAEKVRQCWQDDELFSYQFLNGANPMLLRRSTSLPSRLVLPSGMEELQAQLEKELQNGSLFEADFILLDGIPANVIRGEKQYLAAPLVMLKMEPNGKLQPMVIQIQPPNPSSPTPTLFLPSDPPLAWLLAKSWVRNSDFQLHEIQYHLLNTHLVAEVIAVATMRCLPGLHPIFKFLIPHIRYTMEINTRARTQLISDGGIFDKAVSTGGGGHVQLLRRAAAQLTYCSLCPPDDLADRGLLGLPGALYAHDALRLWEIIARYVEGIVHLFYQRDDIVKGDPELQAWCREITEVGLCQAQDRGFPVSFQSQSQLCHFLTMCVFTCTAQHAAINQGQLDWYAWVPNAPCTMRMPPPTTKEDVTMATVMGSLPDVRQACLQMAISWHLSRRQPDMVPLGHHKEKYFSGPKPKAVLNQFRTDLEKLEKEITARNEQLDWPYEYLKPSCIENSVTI
Assay: Primary qHTS assay for inhibitors of human arachidonate 12S-lipoxygenase (ALOX12): Round 2
Details: purified 12hLO, xylenol orange hydroperoxide absorbance; series mostly up to 108 µM
How it was run: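 Hydroperoxide product was detected by ferrous iron/xylenol orange as the 573 to 405 nm absorbance ratio. Arachidonic acid at 40 uM (final) was turned over for 30 min at room temperature by 150 nM human 12hLO, pH 7.0 Hepes buffer, after 15 min compound preincubation.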
Potency is read from the fitted curve at half-maximal effect.

Compound | Potency
Cc1[nH]n(C(N)=S)c(=O)c1N=Nc1ccc(Cl)cc1Cl | inactive
NS(=O)(=O)c1ccc(CCNc2ncnc3c2cnn3-c2ccccc2Cl)cc1 | inactive
COc1cc(NS(=O)(=O)c2ccc(N/C=C(\C=O)c3nc4cc(Cl)ccc4o3)cc2)nc(OC)n1 | 22.4 µM (active)
COc1cc(/C=C2/NC(=O)NC2=O)ccc1OCc1ccccc1F | inactive
O=C(NC(=S)Nc1ccccc1C(=O)O)c1ccc(-c2ccc(Br)cc2)o1 | 10 µM (active)
CC(C)NC(=O)c1cccc2c1CCCN2CC(=O)NCCc1ccccc1 | inactive
C=CC(=O)c1ccc2ccccc2c1 | 17.8 µM (active)
C/C(=N\NC(N)=S)c1cc(C(C)(C)C)cc2c1CCC2(C)C | 31.6 µM (active)
N#Cc1ccccc1Sc1ccccc1C(=O)Nc1ccc2c(c1)CCC2 | 20 µM (active)
CCn1nc(C(=O)Nc2ccccc2Oc2ccccc2)c2ccccc2c1=O | inactive
Cc1cc(C)cc(C(=O)NC2C(=O)N3C(C(=O)O)=C(CSc4nnc(C)s4)CSC23)c1 (configuration not stated) | 39.8 µM (active)
CCC(C)C(NC(=O)NCc1ccc(C)cc1)C(=O)O (configuration not stated) | inactive
O=C(CN1CCN(C(=O)CCCc2c[nH]c3ccccc23)CC1)NC1CC1 | inactive
C=CCNC(=S)N(CC)CC | inactive
CCCC1CCC(=NNC(=S)NCCc2ccccc2)CC1 (configuration not stated) | 44.7 µM (active)
Cn1c(SCC(=O)N2CCc3ccccc32)nnc1-c1ccc(F)cc1 | inactive
CCOC(=O)N1CCN(Cc2nc(Cc3cccc(C(F)(F)F)c3)no2)CC1 | inactive
Cc1cc2oc(C(=O)NCc3ccc4c(c3)OCO4)cc(=O)c2cc1C | inactive
CCCCN1CC(C(=O)Nc2ccc(C(=O)Nc3ccccc3F)cc2)CC1=O (configuration not stated) | inactive
COc1ccc(OC)c(/C=C/C(=O)Oc2ccccc2Cl)c1 | inactive
Cc1ccc(NC(NC(=O)c2cccc(C)c2)C(Cl)(Cl)Cl)cc1 (configuration not stated) | inactive
CN(CCCNC1CCC2(CCNCC2)CC1)c1ccccc1 | 10 µM (active)
COc1ccc(OC(=O)CCc2ccc3c(c2)OCCO3)cc1 | inactive
COc1ccc(C(=O)COC(=O)c2ccc3c(c2)OCCO3)cc1 | inactive
Cc1ccc(OCCC(=O)Nc2cc3c(cc2Cl)OCCO3)c(C)c1 | inactive
Cc1ccc(-c2nc(SCc3ccc(Br)cc3)n3[nH]c(=O)cc3n2)cc1 | 31.6 µM (active)

Compound | Potency
O=C(NC1CCNC1)C1CCN(c2nc(-c3ccccc3)nc3c2CCC3)CC1 (configuration not stated) | inactive
CCN(CC)C(=O)C1=C(C)N(Cc2ccc(F)cc2)C(=O)C(CC(=O)NC2CCCC2)C1 (configuration not stated) | inactive
O=C(NC1CCCC1)c1csc(C(O)c2cccc(Cl)c2)n1 (configuration not stated) | inactive
CCOc1ccc(S(=O)(=O)NCc2ccc3c(c2)OCO3)cc1C | inactive
O=C(CSc1nc(CN2CCOCC2)nc2ccccc12)N1CCN(Cc2ccccc2)CC1 | inactive
Cc1ccc(NC(=O)c2n[nH]c(=O)c3ccccc23)c(C)c1 | inactive
O=C(CSc1nnc(-c2ccncc2)n1C1CCCCC1)Nc1ccccc1 | inactive
Cc1ccc(S(=O)(=O)N2CCN(Cc3cccc(C)c3O)CC2)cc1 | inactive
COc1ccc2c(C)c(CC(=O)NCCc3ccccc3)c(=O)oc2c1 | inactive
C[C@@H](NC(=O)c1cccnc1)c1c(-c2ccc(F)cc2)noc1C(=O)O | 39.8 µM (active)
CCCOc1ccc(C2C(C(=O)c3ccc(C)o3)=C(O)C(=O)N2CCCn2ccnc2)cc1 (configuration not stated) | inactive
Cc1ccc(NC(=O)c2cccc(CS(C)=O)c2)c(C)c1 (configuration not stated) | inactive
O=C(Nc1ccc(F)c(F)c1)c1nc2ccccc2nc1N1CCOCC1 | inactive
COc1ccc(CCNC(=O)c2sc(NC(C)C)nc2C)cc1 | inactive
Cc1cc2oc(C(=O)Nc3ccc(S(=O)(=O)N4CCCC(C)C4)cc3)cc(=O)c2cc1C (configuration not stated) | inactive
COC(=O)C1=C(O)/C(=C/c2ccc(OCC(=O)Nc3ccccc3)cc2)N=C1C | 17.8 µM (active)
CC1(C)Cc2ccccc2-c2[nH]c(=S)[nH]c(=O)c21 | 7.94 µM (active)
Cc1ccc(S(=O)(=O)N2CCN(C(=O)c3cccs3)CC2)cc1 | inactive
CCOC(=O)N1CCN(C(=O)c2ccc3c(=O)n(CCc4ccc(OC)c(OC)c4)c(=O)[nH]c3c2)CC1 | inactive
Cc1ccc(NC(=O)CN2c3ccccc3CC2C)c(Cl)c1 (configuration not stated) | inactive
O=C(c1cccc(Br)c1)N1CCC(CCc2ccc(O)cc2)CC1 | inactive
COc1cc(C2/C(=C(\O)c3ccc4c(c3)CC(C)O4)C(=O)C(=O)N2c2nnc(C)s2)cc(OC)c1OC (configuration not stated) | inactive
CN(CC(=O)NC(C)(C)C)Cc1cccc2cccnc12 | inactive
C[C@H](NC(=O)Cc1n[nH]c(=O)c2ccccc12)C(=O)N1CCN(c2ccccc2)CC1 | inactive
N#Cc1ncn(CCC(=O)Nc2ccc(F)c(F)c2)n1 | inactive
CCc1ccc(-c2nc(SCc3ncc(-c4ccccc4)o3)n[nH]2)cc1 | inactive

Compound | Potency
Clc1ccc(-c2nc(-c3ccc(Br)o3)no2)cc1 | inactive
C#CCNC(=O)CC[C@@H]1CNC(=O)[C@@H]2C[C@H](NC(=O)Nc3cccc(Cl)c3)CN12 | inactive
COc1cc(S(=O)(=O)Nc2ccccc2OC)ccc1NC(C)=O | inactive
CC(Sc1ccc2c(c1)OCCCO2)C(=O)O (configuration not stated) | inactive
O=C(/C=C/c1ccco1)NC1CCC(c2ccccc2)CC1 (configuration not stated) | 7.94 µM (active)
CCN(CC)S(=O)(=O)c1ccc(NC(=O)CC2c3ccccc3C=CN2C(C)=O)cc1 (configuration not stated) | inactive
CCC(C(=O)Nc1c(C)cccc1C)n1c(-c2cc(C)cs2)nc2ccccc21 (configuration not stated) | inactive
CCc1ccccc1NC(=O)CSc1nc2c(=O)[nH]cnc2n1CC | inactive
COc1cc(/C=N/Nc2ccc(C)cc2)cc(Br)c1O | 10 µM (active)
OC(CNCCc1ccc(Cl)cc1Cl)COc1ccccc1 (configuration not stated) | 12.6 µM (active)
O=C(OCc1ccc(F)cc1)c1cnc2ccccc2n1 | 1.26 µM (active)
O=C(CN(Cc1ccc(Br)cc1)S(=O)(=O)c1ccccc1)NCc1ccncc1 | inactive
Cc1ccc2cccc(NC(=O)c3ccccc3C)c2n1 | inactive
CCc1ccccc1NC(=O)CSc1nc2ccccc2nc1C | inactive
CCOC(=O)C1=C(NC(=S)NC(=O)c2ccccc2)c2ccccc2CC1(C)C | 22.4 µM (active)
COCc1ccc(CNC(=O)c2ccc(C#N)cc2)cc1 | inactive
O=c1[nH]c(CCl)nc2cc(-c3ccc(Cl)cc3)sc12 | inactive
O=C(Nc1ccccc1)Nc1cc(S(=O)(=O)N2CCOCC2)ccc1NCC1CCCO1 (configuration not stated) | inactive
Cc1nc(NC2CCCCC2)sc1C(=O)Nc1ccccc1 | inactive
COc1ccc(CC/C(C)=N/O)cc1 | inactive
CC(=O)Nc1ccc(S(=O)(=O)N2CCN(c3ccccc3)CC2)cc1 | inactive
COc1ccc(-c2cn(-c3ccc(OC)cc3)c(=S)[nH]2)cc1 | 25.1 µM (active)
O=c1cc(-c2cccnc2)nc2n(Cc3cccc(F)c3)c3ccccc3n12 | inactive
COCCNC(=O)COc1ccc2c(C)cc(=O)oc2c1 | inactive
O=C(N[C@H](Cc1ccccc1)C(=O)N1CCCN(Cc2cccs2)CC1)[C@H]1O[C@@H](n2ccc(=O)[nH]c2=O)[C@H](O)[C@@H]1O | inactive
Cc1ccc(-c2nnc3c4ccccc4c(C)nn23)cc1NC(=O)c1cccc(Br)c1 | inactive

Compound | Potency
Cc1nc(C)c(-c2csc(NCCc3ccccc3)n2)s1 | 5.01 µM (active)
O=S1(=O)CC(N2CCSCC2)CN1Cc1cn(Cc2cccc(Cl)c2)nn1 (configuration not stated) | inactive
Cc1ccc(C(C)NC(=O)CCc2nc(C(C)C)no2)o1 (configuration not stated) | inactive
COc1ccccc1CN(C)C(=O)NCc1ccc(S(=O)(=O)N2CCCCC2)cc1 | inactive
O=C([C@@H]1C[C@H](F)CN1C(=O)Nc1cc(F)cc(F)c1)N1CCCCC1 | inactive
CCCCCCCOc1ccc(C(=O)Oc2cncc(Cl)c2)cc1 | inactive
C=CCNCc1ccc(Cl)c(Cl)c1 | inactive
CCn1cc(CN2CCC(N3CC(OCC4CC4)C34CCCCC4)CC2)cn1 (configuration not stated) | inactive
Cc1cccc(Cn2c(=O)n(CCC(=O)NCCc3ccc(Cl)cc3)c(=O)c3sccc32)c1 | inactive
O=C(Cc1ccc(Cl)cc1)NCc1nnc2ccc(-c3ccc(F)cc3)nn12 | inactive
COc1ccc(-c2c(C)c3ccc(OS(C)(=O)=O)cc3oc2=O)cc1 | inactive
O=C(O)COc1ccc(-c2nccc3c2C(=O)N(Cc2c[nH]c4ccccc24)CC(COc2ccc(F)c(F)c2)O3)cc1 (configuration not stated) | inactive
CN(CC(=O)Nc1ccc2c(c1)OC1(CCCCC1)O2)Cc1cccs1 | inactive
CCOc1cc2cc(C(=O)c3cc(C)ccc3O)cnc2cc1OCC | inactive
O=C(Nc1ccc2c(c1)CCC2)c1cc2c(s1)CN(C1CC1)C2 | inactive
CC(C)C(=O)Nc1cc(Cl)ccc1Cl | inactive
COc1ccccc1CNC(=O)c1cc(-c2cc(Cl)ccc2C)n[nH]1 | inactive
COC(=O)CNC(=O)c1cccc(C(F)(F)F)c1 | inactive
COc1ccc(/C=C/C2=CC(C)(C)NC(=S)N2)c(OC)c1 | 39.8 µM (active)
C=CCn1c(N2CCC(C(N)=O)CC2)nc2c1c(=O)[nH]c(=O)n2C | inactive
Cc1ccc(-c2cn3nc(N4CCCC(C(=O)NCCc5cccs5)C4)sc3n2)cc1 (configuration not stated) | inactive
CCOC(=O)c1cc(NCc2c(Cl)cccc2Cl)ccc1N1CCOCC1 | inactive
CNC(=O)C(=O)NC1CC(C)(C)NC(C)(C)C1 | inactive
COc1ccc(CCn2c(NC3CCCCC3)nc3c2c(=O)[nH]c(=O)n3C)cc1 | inactive
